# PubChem BioAssay AID2283193 (EPA ToxCast)
# Results filed as inconclusive are left out. Calls of active or inactive are those of the source. How the source made its calls: active means hit-call score of the fitted dose curve at least 0.9, where 1 is the maximum; inconclusive means response in the unintended direction; inactive means score below 0.9.
# Target: human Protein Kinase C, zeta (PKCz), PRKCZ (gene 5590) (UniProt Q05513)
# Assay: NVS_ENZ_hPKCz: NovaScreen (NVS) Enzymatic Assay for human Protein Kinase C, zeta (PKCz)
# Experimental: NVS_ENZ_hPKCz is a biochemical, single-readout assay that uses extracted gene-proteins in a cell-free assay. Measurements were taken 1 hour after chemical dosing in a 384-well plate.NVS_ENZ_hPKCz is one of one assay component(s) measured or calculated from the NVS_ENZ_hPKCz assay. It is designed to make measurements of enzyme activity, a form of enzyme reporter, as detected with fluorescence intensity signals by Fluorescence and electrophoretic mobility shift technology.Data from the assay component NVS_ENZ_hPKCz was analyzed into 1 assay endpoint. This assay endpoint, NVS_ENZ_hPKCz, was analyzed in the positive analysis fitting direction relative to DMSO as the negative control and baseline of activity. Using a type of enzyme reporter, loss-of-signal activity can be used to understand changes in the enzymatic activity as they relate to the gene PRKCZ. Furthermore, this assay endpoint can be referred to as a primary readout, because this assay has produced multiple assay endpoints where this one serves a enzymatic activity function. To generalize the intended target to other relatable targets, this assay endpoint is annotated to the kinase intended target family, where the subfamily is serine/threonine kinase. […]
# human Protein Kinase C, zeta (PKCz), PRKCZ (gene 5590), sequence (Q05513 whole entry, looked up): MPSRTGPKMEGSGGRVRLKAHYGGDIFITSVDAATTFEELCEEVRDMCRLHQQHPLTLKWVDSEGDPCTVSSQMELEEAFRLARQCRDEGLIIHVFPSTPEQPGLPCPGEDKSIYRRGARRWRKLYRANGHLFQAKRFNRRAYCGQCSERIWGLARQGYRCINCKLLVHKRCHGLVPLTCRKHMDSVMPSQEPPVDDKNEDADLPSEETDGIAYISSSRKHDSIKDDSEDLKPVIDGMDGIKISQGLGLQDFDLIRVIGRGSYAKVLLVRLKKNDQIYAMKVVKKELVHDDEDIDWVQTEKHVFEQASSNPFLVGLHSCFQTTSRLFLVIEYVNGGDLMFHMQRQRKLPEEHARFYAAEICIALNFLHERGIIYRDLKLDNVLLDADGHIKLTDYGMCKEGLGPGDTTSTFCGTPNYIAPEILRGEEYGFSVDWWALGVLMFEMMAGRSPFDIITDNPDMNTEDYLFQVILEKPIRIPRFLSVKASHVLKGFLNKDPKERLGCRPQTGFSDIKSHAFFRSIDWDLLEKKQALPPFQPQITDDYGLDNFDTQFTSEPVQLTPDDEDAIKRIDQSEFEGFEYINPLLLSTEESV
compound,measurement,value
CCCCC(CC)COC(=O)c1ccccc1C(=O)O (stereo unspecified),outcome,inactive
